RGS4-Gao reg – human RGS4-Galphao interaction regulation. P09471. Multiplexed bead flow cytometry, RGS4-Galphao binding; actives lie on both sides. binding response (% of control), % at 10 µM. 220,000 compounds, 0.33% hits; in the data active means binding response below about 49% or above about 150%; inactive means in between;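 further: fluorescent Galphao activated with aluminum fluoride binding bead-coupled RGS4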
Target sequence (P09471 whole entry, looked up): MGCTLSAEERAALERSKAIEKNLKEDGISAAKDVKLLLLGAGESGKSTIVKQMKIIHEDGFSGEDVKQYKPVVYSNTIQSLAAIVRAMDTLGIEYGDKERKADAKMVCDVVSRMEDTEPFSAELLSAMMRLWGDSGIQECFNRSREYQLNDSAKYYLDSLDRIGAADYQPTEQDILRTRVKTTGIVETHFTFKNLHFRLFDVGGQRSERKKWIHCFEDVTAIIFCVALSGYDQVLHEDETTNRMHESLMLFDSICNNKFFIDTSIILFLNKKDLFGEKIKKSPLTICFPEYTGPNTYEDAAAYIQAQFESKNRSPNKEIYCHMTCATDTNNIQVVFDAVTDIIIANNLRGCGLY
Avidin bead fluor – avidin bead compound fluorescence profile; AID 1775; Avidin beads, compound fluorescence 488/530 nm, flow cytometry; stronger effect = higher value; 220,000 compounds, 0.38% hits; fluorescence (KMESF) at 10 µM; in the data active means fluorescence above about 47
RGS8-Gao reg – regulators of human RGS8-Galphao interaction | P09471 | multiplexed bead flow cytometry, RGS8-Galphao binding; actives lie on both sides | response (percent of control binding), % at 10 µM | 220,000 compounds, 0.34% hits | AID 1423; in the data active means response below about 60% or above about 140%; inactive means in between;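 further: Galphao activated as the GDP aluminium fluoride complex binding bead-coupled RGS8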
RGS16-Gao HTS – regulators of human RGS16-Galphao interaction; O15492+P09471; bead-based flow cytometry RGS16-Galphao binding, fluorescence; actives lie on both sides; binding response (% of control), % at 10 µM; 220,000 compounds, 0.38% hits;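 further: Galphao activated by GDP with aluminum fluoride before binding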
GSH fluor – compound fluoresces at 488/530 nm on GSH beads; GSH beads flow cytometry, compound fluorescence 488/530 nm; stronger effect = higher value; fluorescence (KMESF) at 10 µM; 190,000 compounds, 0.25% hits; AID 1776; in the data active means fluorescence above about 89;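 further: glutathione beads carrying GST-tagged Bcl family fusion proteins plus one bare bead set; values are compound well signal with DMSO vehicle wells as background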
RGS7-Gao reg – human RGS7-Galphao interaction regulation. P09471. Multiplexed bead flow cytometry, RGS7-Galphao binding; actives lie on both sides. binding response (% of control), % at 10 µM. 220,000 compounds, 0.35% hits. AID 1439; in the data active means binding response below about 49% or above about 150%; inconclusive means no clear call, values can overlap the other calls; inactive means in between;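 further: fluorescent Galphao held in activated GDP-AlF4 state binding bead-coupled RGS7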
RGS4-Gao HTS – RGS4-Galphao interaction regulator (human) | shares compounds with RGS16-Gao HTS | 1,600 compounds, 99% hits | RGS4–Galpha-o binding response, % at 10 µM | multiplexed bead flow cytometry, RGS–Galpha-o binding;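 further: fluorescently labeled Galpha-o bound to GDP with aluminium fluoride binding biotinylated RGS beads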
Target sequence (P09471 whole entry, looked up): as above
Target sequence (P49798 whole entry, looked up): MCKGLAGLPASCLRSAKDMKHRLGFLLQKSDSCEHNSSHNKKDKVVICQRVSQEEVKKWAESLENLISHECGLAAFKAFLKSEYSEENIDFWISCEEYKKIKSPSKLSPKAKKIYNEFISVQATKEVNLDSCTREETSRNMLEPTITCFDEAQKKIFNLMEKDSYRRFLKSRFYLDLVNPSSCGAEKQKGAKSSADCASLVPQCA
Biotin-avidin – interferes with biotinylated probe binding to avidin beads; shares compounds with RGS16-Gao HTS; streptavidin beads, fluorescein-biotin binding, flow cytometry; inhibition, % at 10 µM; 1,700 tested, under 10 active; AID 1783;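 active means inhibition above 50%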;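 further: median green fluorescence of gated singlet beads compared with DMSO control wells; 0% = DMSO wells and 100% = complete loss of bead fluorescence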
RGS8-Gao single – confirmation of regulators of human RGS8-Galphao interaction; bead-based flow cytometry RGS8-Galphao binding, fluorescence; actives lie on both sides; shares compounds with RGS16-Gao HTS; binding response (% of control), % at 10 µM; 1,700 compounds, 3% hits; AID 1836; in the data active means binding response below about 72% or above about 130%; inactive means in between;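 further: Galphao activated as GDP AlF4 complex before binding bead RGS8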
RGS7-Gao single – RGS7-Galphao interaction regulation, single point confirmation; shares compounds with RGS16-Gao HTS; bead-based flow cytometry RGS7-Galphao binding; actives lie on both sides; response (percent of control binding), % at 10 µM; 1,700 compounds, 7.8% hits; in the data active means response below about 75% or above about 130%; inactive means in between;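 further: fluorescent Galphao activated with GDP and aluminum fluoride binding bead-coupled RGS7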
RGS16-Gao conf – confirmation of regulators of human RGS16-Galphao interaction | bead-based flow cytometry, RGS16-Galphao binding; actives lie on both sides | response (% of control binding), % at 10 µM | shares compounds with RGS16-Gao HTS | 1,700 compounds, 4% hits | AID 1838; in the data active means response below about 74% or above about 130%; inactive means in between;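 further: Galphao activated as the GDP aluminium fluoride complex binding bead-coupled RGS16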
RGS4-Gao confirm – confirmation of regulators of human RGS4-Galphao interaction; 1,700 compounds, 4% hits; AID 1840; RGS4-Galphao binding, multiplexed bead flow cytometry; actives lie on both sides; shares compounds with RGS16-Gao HTS; binding response (% of control), % at 10 µM; in the data active means binding response below about 74% or above about 130%; inactive means in between
RGS19-Gao single – RGS19-Galphao interaction regulation, single point confirmation. shares compounds with RGS16-Gao HTS. bead-based flow cytometry RGS19-Galphao binding; actives lie on both sides. response (percent of control binding), % at 10 µM. 1,700 compounds, 5% hits. AID 1841; in the data active means response below about 50% or above about 160%; inactive means in between;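 further: 100% = no compound control and 0% = blank background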
An asterisk follows results filed as active; ? = inconclusive; nt = no result shown; [ ] = remark or other dose. Hits are enriched below; roughly 1.2% of the tested compounds scored in any of these assays. Unless noted, how the calls were made is not given here.

SMILES	RGS4-Gao reg	Avidin bead fluor	RGS8-Gao reg	RGS16-Gao HTS	GSH fluor	RGS7-Gao reg	RGS4-Gao HTS	Biotin-avidin	RGS8-Gao single	RGS7-Gao single	RGS16-Gao conf	RGS4-Gao confirm	RGS19-Gao single
NC(=O)C1CCN(C(=O)COc2ccc(Nc3ccccc3)cc2)CC1	92	9	100	98	nt	?	nt	nt	nt	nt	nt	nt	nt
CCOc1cc(-c2nc(C)c(C(C)=O)n2O)ccc1OCC(=O)Nc1ccc(F)cc1	110	64*	103	114	10	158*[activator]	110*	-1	93	90	92	101	77
Cc1cccc(NC(=O)c2sc3nc(-c4ccccc4)cn3c2C)n1	102	9	100	92	22	101	nt	nt	nt	nt	nt	nt	nt
COc1cc(-c2nc(C)c(C(C)=O)n2O)ccc1OCC(=O)Nc1ccc(F)cc1	104	10	99	98	18	98	nt	nt	nt	nt	nt	nt	nt
COc1ccc(C(CC(=O)O)NS(=O)(=O)c2ccc(C)cc2)cc1 (centres undefined)	99	32	99	97	17	101	nt	nt	nt	nt	nt	nt	nt
CC(C)c1onc(C(=O)N(C)Cc2ccccc2)c1[N+](=O)[O-]	89	2	74	24*	10	87	89*	4	107	105	113	105	111
CCCc1ccc(OCC(=O)Nc2cc(S(=O)(=O)CC)ccc2O)cc1	95	11	99	98	11	98	nt	nt	nt	nt	nt	nt	nt
CN(C)C(=S)Nc1ccc2c(c1)OCO2	97	9	94	95	10	95	nt	nt	nt	nt	nt	nt	nt
CCn1c(SCc2cccc(C(F)(F)F)c2)nnc1-c1ccco1	46*	11	48*	21	23	42*	nt	0	99	91	100	99	103
COc1ccc(-c2cn3c(C)c(C(=O)Nc4cccc(C)n4)sc3n2)cc1	110	198*	97	105	22	181*[activator]	110*	0	93	95	89	90	91
COc1ccccc1-n1cnnc1SCC(=O)c1ccc[nH]1	-30*	-4	10.0*	-34*	29	-11*	nt	0	96	96	97	99	85
O=c1[nH]c(C2CCCN(S(=O)(=O)c3ccc(F)cc3)C2)nc2c1nnn2Cc1ccccc1 (centres undefined)	106.3	10	102.8	105.9	14	104.7	nt	nt	nt	nt	nt	nt	nt
CN(C)c1ncc(C2=C(Cl)C(=O)C(N3CCCC3)=C(Cl)C2=O)s1	67	1	47*	30	3	41*	67*	-4	41*	22*	35*	72*	-9.7*
S=C(Nc1ccc2c(c1)OCO2)Nc1ccc2c(c1)OCO2	142	10	141*[activator]	146	22	159*[activator]	142*	0	100	103	99	102	92
COc1ccc(C(=O)Nc2ccccc2C(=O)N(Cc2ccco2)C(C(N)=O)C(C)C)cc1 (centres undefined)	225*[activator]	104*	144*[activator]	333	12	140	nt	1	96	79	92	83	104
CCC(CC)C(=O)NCCc1ccc(OC)c(OC)c1	102.1	35	100.8	102.8	10	101.1	nt	nt	nt	nt	nt	nt	nt
Cc1cccc(NC(=O)CCn2ccnc2C)c1	22*	0	14*	13*	30	16*	nt	-1	102	94	102	98	96
COC(=O)c1nc2n(n1)C(c1ccc(OC)c(OC)c1)C(C(=O)OC1CCCCC1)=C(C)N2 (centres undefined)	82	2	88	-38*	54	88	82*	1	103	100	97	102	93
COc1ccc(C(CC(=O)O)NS(=O)(=O)c2ccc(C)cc2)cc1OC (centres undefined)	21*	0	12*	13*	36	12*	nt	0	100	98	98	100	99
COc1ccc(C(=O)c2c[nH]c(C(=O)NCc3ccco3)c2)cc1	29*	1	18*	1.2*	22	20*	nt	-2	103	103	106	101	98
CO/N=C/C(=N\Nc1ccc(OC)cc1)C(=O)c1ccc(F)cc1	40*	5	45*	37	15	35*	nt	2	101	94	102	98	81
CCN(C(=O)c1cc2cccc(OC)c2oc1=O)C1CCCCC1	187*[activator]	112*	85	223*[activator]	18	188*[activator]	nt	3	99	101	96	99	100
CCOc1ccc(CCNC(=O)c2cc(C)nn2-c2ccccc2)cc1	97	11	100	98	nt	?	nt	nt	nt	nt	nt	nt	nt
O=S(=O)(Cc1ccc(Cl)cc1)c1ncc(CO)n1Cc1ccccc1	100.9	6	103.3	105.4	14	109.5	nt	nt	nt	nt	nt	nt	nt
CC(=O)Nc1cccc(OCC(=O)Nc2ccccc2)c1	105.6	20	103.7	101.5	37	104.0	nt	nt	nt	nt	nt	nt	nt
SMILES	RGS4-Gao reg	Avidin bead fluor	RGS8-Gao reg	RGS16-Gao HTS	GSH fluor	RGS7-Gao reg	RGS4-Gao HTS	Biotin-avidin	RGS8-Gao single	RGS7-Gao single	RGS16-Gao conf	RGS4-Gao confirm	RGS19-Gao single
Cc1ccc(CC(=O)O/N=C(\N)Cc2ccc([N+](=O)[O-])cc2)cc1	92	9	78	17*	7	88	92*	nt	nt	nt	nt	nt	nt
CN(C)C(=O)c1cc(C(=O)c2ccccc2Cl)c[nH]1	105.7	10	105.8	106.3	17	?	nt	nt	nt	nt	nt	nt	nt
CC(C)c1onc(C(=O)NCCc2ccccc2)c1[N+](=O)[O-]	102	10	100	98	11	94	nt	nt	nt	nt	nt	nt	nt
O=C1C(Cl)=C(N2CCCCC2)C(=O)C(Cl)=C1c1cnc(N2CCCCC2)s1	69	1	50*	32	3	43*	69*	1	37*	16*	27*	59*	-8.5*
Clc1ccc(Cl)c2sc(N3CCCC3)nc12	103	16	103	104	15	99	nt	nt	nt	nt	nt	nt	nt
COc1ccc(C2C(C(N)=O)=C(C)Nc3nc(-c4ccccc4OC)nn32)cc1OC (centres undefined)	93	25	100	99	15	95	nt	nt	nt	nt	nt	nt	nt
